The list is not random: actives were taken first. Their share in the collection is about 3%.
Rv3671c inh – Rv3671c (M. tuberculosis) protease inhibition. inhibition, % at 5.96 µM. P9WHR9. 320,000 compounds, 0.048% hits; in the data active = inhibition above about 38%;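 note: extracellular domain of Rv3671c used as enzyme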
Target sequence (P9WHR9 whole entry, looked up, the tested form may be a part): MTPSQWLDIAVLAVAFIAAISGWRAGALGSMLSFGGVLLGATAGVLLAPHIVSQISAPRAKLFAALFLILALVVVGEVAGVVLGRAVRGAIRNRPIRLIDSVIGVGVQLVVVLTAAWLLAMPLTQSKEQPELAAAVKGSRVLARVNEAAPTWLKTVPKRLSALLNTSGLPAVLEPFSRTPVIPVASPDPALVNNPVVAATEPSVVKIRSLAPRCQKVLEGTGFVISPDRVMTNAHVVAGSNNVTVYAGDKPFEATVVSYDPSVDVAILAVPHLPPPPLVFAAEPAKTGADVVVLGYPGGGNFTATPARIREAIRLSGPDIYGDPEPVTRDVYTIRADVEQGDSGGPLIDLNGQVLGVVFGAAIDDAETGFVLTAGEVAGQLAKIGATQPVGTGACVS
GDH-TPI inh – counter-screen for M. tuberculosis FBA inhibitors: GDH-TPI coupled enzymes; GDH-TPI coupled enzyme counterscreen, NADH absorbance; 360,000 compounds, 1.2% hits; inhibition, % at 4.8 µM; in the data active = inhibition above about 30%
FBA Mtb inh – inhibits M. tuberculosis FBA enzyme | inhibition, % at 1 µM | P9WQA3 | purified M. tuberculosis FBA, fluorescence read-out | 360,000 compounds, 2.3% hits; in the data active = inhibition above about 27%
Target sequence (P9WQA3 whole entry, looked up): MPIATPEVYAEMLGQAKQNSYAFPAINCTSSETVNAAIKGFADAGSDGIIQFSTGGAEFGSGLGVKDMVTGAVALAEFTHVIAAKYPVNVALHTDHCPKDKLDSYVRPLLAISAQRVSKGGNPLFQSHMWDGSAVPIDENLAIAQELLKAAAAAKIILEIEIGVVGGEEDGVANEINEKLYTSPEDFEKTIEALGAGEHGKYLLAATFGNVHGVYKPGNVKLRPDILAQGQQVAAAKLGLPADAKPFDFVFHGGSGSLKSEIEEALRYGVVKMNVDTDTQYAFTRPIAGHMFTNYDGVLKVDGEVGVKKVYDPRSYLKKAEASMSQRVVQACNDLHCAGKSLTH
Mtb BioA inh – BioA (M. tuberculosis) enzyme inhibition; AID 602481; 360,000 compounds, 0.096% hits; inhibition, % at 9.99 µM; purified M. tuberculosis BioA enzyme, plate reader; in the data active = inhibition above about 40%
FadD28 binding – inhibitors of Mycobacterium tuberculosis FadD28 bisubstrate binding; inhibition, % at 12.5 µM; FadD28 bisubstrate probe binding, fluorescence polarization; 360,000 compounds, 0.22% hits; in the data active = inhibition above about 8.5%, passing the limit was not always enough
Large screens that a line does not name were inactive.

COc1ccc(NC(=O)Nc2ccc3c(c2)CC(=O)N([C@H](C)CO)C[C@@H](C)[C@@H](CN(C)Cc2ccc(Cl)c(Cl)c2)O3)cc1	none (no result: Rv3671c inh, GDH-TPI inh, FBA Mtb inh, FadD28 binding)
O=C(NCc1cccs1)C(Cc1ccccc1)NS(=O)(=O)c1cccs1 (stereo unspecified)	none
CCCC(=O)Nc1nc2ccc(C(=O)OCC)cc2s1	none
C/C(=N\Nc1ncc(Cl)cc1Cl)c1ccc(C#N)cc1	GDH-TPI inh 46
Cc1ccc(NC(=S)N(C)Cc2cn(C)c3ccccc23)cc1	FadD28 binding 16
N#Cc1nc(-c2ccc(F)cc2)oc1N1CCCC1	FBA Mtb inh 112.8
O=c1c(Cl)c(N/N=C/c2ccc(Br)cc2)cnn1-c1ccccc1	GDH-TPI inh 56
C=CCN(CC=C)c1nc2ccccc2nc1C(C#N)C(=O)OC(C)C (stereo unspecified)	FBA Mtb inh 36.0
Oc1ccc(C=NNC(=S)Nc2cccnc2)nc1	GDH-TPI inh 50 (no result: Rv3671c inh, Mtb BioA inh)
CO[C@@H]1CN(C)C(=O)c2ccc(NS(C)(=O)=O)cc2OC[C@@H](C)N(C(=O)C2CCC2)C[C@H]1C	none (no result: Rv3671c inh, GDH-TPI inh, FBA Mtb inh, FadD28 binding)
C[C@H](CO)N1C[C@H](C)[C@@H](CN(C)C(=O)CCC(F)(F)F)OCCCC[C@H](C)Oc2ccc(NS(=O)(=O)c3cn(C)cn3)cc2C1=O	none (no result: Rv3671c inh, GDH-TPI inh, FBA Mtb inh, FadD28 binding)
C[C@@H]1CN([C@H](C)CO)C(=O)c2cccc(NS(=O)(=O)c3cccs3)c2O[C@H]1CN(C)C	none (no result: Rv3671c inh, GDH-TPI inh, FBA Mtb inh, FadD28 binding)
NS(=O)(=O)c1ccc(N2N=C(c3ccccc3)CC2c2ccccc2)cc1 (stereo unspecified)	FBA Mtb inh active (no result: Mtb BioA inh)
C[C@H]1CN([C@@H](C)CO)C(=O)c2cc(C#CC3CCCCC3)cnc2O[C@H]1CN(C)C(=O)Nc1ccccc1	none (no result: Rv3671c inh, GDH-TPI inh, FBA Mtb inh, FadD28 binding)
C=CCNC(=O)/C(=C\C=C\c1ccccc1)NC(=O)c1ccc(OCCCC)cc1	GDH-TPI inh 35.3
COc1ccc(-c2nc3ccccc3s2)cc1O	GDH-TPI inh 36
Cc1ccc(C2CC(c3ccccc3)=NN2c2ccc(S(N)(=O)=O)cc2)cc1 (stereo unspecified)	FBA Mtb inh active (no result: Rv3671c inh)
CCCNC(=O)N(C)C[C@@H]1Oc2ncc(C3=CCCC3)cc2C(=O)N([C@@H](C)CO)C[C@H]1C	none (no result: Rv3671c inh, GDH-TPI inh, FBA Mtb inh, FadD28 binding)
CN1C(=O)N(C)C(=O)C2(Cc3c(ccc4ccccc34)N(C)C2)C1=O	none
Cc1ccccc1S(=O)(=O)/N=C(/Nc1nc2ccccc2s1)c1ccccc1	GDH-TPI inh 44
CN(C)c1ccc(C=C2C(=O)NC(=O)NC2=O)cc1	GDH-TPI inh 31 (no result: Rv3671c inh)
CC(C)NC(=O)N(C)C[C@H]1OCCCC[C@H](C)Oc2ccc(NC(=O)Cc3ccccc3)cc2C(=O)N([C@H](C)CO)C[C@@H]1C	none (no result: Rv3671c inh, GDH-TPI inh, FBA Mtb inh, FadD28 binding)
CC1/C(=C\c2ccc(Cl)cc2)C(=O)C2CC1C2(C)C (stereo unspecified)	none
CCn1c(-c2ccc(N(C)C)cc2)nc2ccccc21	FBA Mtb inh active
Cc1cccc(-n2c3nc(=O)[nH]c(=O)c-3cc3c(C)nn(-c4ccccc4)c32)c1C	FBA Mtb inh active
CCc1cccc(NC(=O)Cn2c(=O)oc3cc(S(=O)(=O)N4CCOCC4)ccc32)c1	FadD28 binding 41
Cc1cc(O)c(C(C)C)cc1N=Cc1ccc([N+](=O)[O-])cc1	none (no result: Rv3671c inh, Mtb BioA inh)
COc1ccccc1S(=O)(=O)N[C@H]1C=C[C@H](CC(=O)N2CCCCC2)O[C@H]1CO	none (no result: Rv3671c inh, GDH-TPI inh, FBA Mtb inh, FadD28 binding)
COc1ccc(/C=C(\C)C(=O)c2c(C)cc(C)[nH]c2=O)cc1	none
CN(C(=O)c1ccccn1)c1nnc(-c2cnccn2)s1	none
Cc1cc(O)cc(O)c1/C=N/NC(=O)c1ccc2c(c1)OCCO2	GDH-TPI inh 44.2 (no result: Rv3671c inh)
CCC1CCc2c(sc3ncnc(N4CCOCC4)c23)C1 (stereo unspecified)	FBA Mtb inh 120
N=c1oc2ccc3ccccc3c2cc1-c1nnc2n1CCCCC2	FBA Mtb inh active
O=C(C[C@@H]1CC[C@@H]2[C@H](COC[C@H](O)CN2Cc2cccc(Cl)c2)O1)NCC1CCCCC1	none (no result: Rv3671c inh, GDH-TPI inh, FBA Mtb inh, FadD28 binding)
COc1cc(-c2nc3ccccc3s2)ccc1O	FBA Mtb inh 150
Cc1nc2c(S(=O)(=O)c3ccccc3)cnn2c(C)c1C	FBA Mtb inh 44 (no result: Mtb BioA inh)
O=C(/C=C/c1ccco1)Oc1cc(Br)cc(/C=N/NC(=O)c2ccccc2O)c1	GDH-TPI inh 43
CC(=O)Nc1cc(-c2cccc(C(=O)NCCN(C)C)c2)cn2c(-c3ccccc3)cnc12	none (no result: Rv3671c inh)
CC(C)CCNC(=O)c1cc2c(=O)n3ccccc3nc2s1	FBA Mtb inh 121
COc1ccc(NC(=O)Nc2ccc3c(c2)C(=O)N([C@@H](C)CO)C[C@H](C)[C@H](CN(C)Cc2ccc(Oc4ccccc4)cc2)O3)cc1	none (no result: Rv3671c inh, GDH-TPI inh, FBA Mtb inh, FadD28 binding)
CC(C)CCNC(=O)c1cc2c(s1)-c1ccccc1S(=O)(=O)C2	GDH-TPI inh 31.6
Oc1oc(-c2ccccc2)nc1C=NCc1ccccc1	GDH-TPI inh 49
CCCNC(=O)N1C[C@H](O)COC[C@H]2O[C@@H](CC(=O)NCc3ccc(Cl)c(Cl)c3)CC[C@@H]21	none (no result: Rv3671c inh, GDH-TPI inh, FBA Mtb inh, FadD28 binding)
O=C1NC(=S)N/C1=C/c1cc([N+](=O)[O-])ccc1O	GDH-TPI inh 34
CC1(C)Cc2c(c(N3CCCC3)nc3sc4c(N5CCN(CCO)CC5)ncnc4c23)CO1	GDH-TPI inh 33
CCNC(=O)C[C@H]1CC[C@H]2[C@@H](COC[C@@H](O)CN2C(=O)Nc2ccc(C(F)(F)F)cc2)O1	none (no result: Rv3671c inh, GDH-TPI inh, FBA Mtb inh, FadD28 binding)
O=C(NNC(=O)C1CCCCC1)c1ccc(Br)cc1	none (no result: Mtb BioA inh)
COC(=O)C1=CNC=C(C(=O)OC)C1c1ccc(C(=O)OC)cc1	FBA Mtb inh 115
O=C1NN(c2ccc(Br)cc2)C(=O)/C1=C\c1ccc(O)cc1O	FadD28 binding 16
Cc1ccc(-n2c(N)c(C(=O)Nc3ccccc3F)sc2=S)cc1C	GDH-TPI inh 33
COc1cc(/C=C/C(=O)c2c(O)cc(C)oc2=O)cc(OC)c1O	GDH-TPI inh 33.9
COc1ccc(NC(=O)/C=C/c2c(Cl)nc3ccccn23)cc1	none (no result: Mtb BioA inh)
CC(C)n1c(-c2ccc(N(C)C)cc2)nc2ccccc21	FBA Mtb inh 184.6
CCCNC(=O)Nc1ccc2c(c1)OC[C@H](C)N(C(=O)C1CC1)C[C@H](C)[C@@H](OC)CN(C)C2=O	none (no result: Rv3671c inh, GDH-TPI inh, FBA Mtb inh, FadD28 binding)
Cc1ccc2cc(C#N)c(NCCNC(=S)NCCCN(C)C)nc2c1C	none (no result: Mtb BioA inh)
Cc1nc2c(C(=O)Nc3ccc(N4CCCC(O)C4)cc3)snc2c(=O)[nH]1 (stereo unspecified)	GDH-TPI inh 44
O=S(=O)(NCC[C@@H]1CC[C@@H](NS(=O)(=O)c2ccccc2Cl)[C@H](CO)O1)c1ccc(F)cc1	none (no result: Rv3671c inh, GDH-TPI inh, FBA Mtb inh, FadD28 binding)
COC(=O)c1nc(-c2ccccc2)oc1N(C)C	FBA Mtb inh 173

Bioassay records from PubChem BioAssay.
